Inconclusive results are not listed. Where a call stands in place of a potency, no number is given. Activity calls are given as the source filed them. Calls follow the shape of the dose curve; as a rule, active = well fitted curve in the direction sought with a large enough effect; inconclusive = small, poorly fitted or top-dose-only effect, or another doubt; inactive = no such curve, though single readings can be large or run the other way. Square brackets hold non-standard residues; d marks the D form. Peptide text beside a SMILES is read from it. ξ: configuration not given here. ξL = CC(C)CC(N)C(=O)O

This assay in a line: HPAF-II 18hr Apoptosis Induction qHTS against the NCATS CANVASS Library (AID 1347360). The following applies: HPAF-II caspase-3/7 luminescence; series mostly up to 46.1 µM. Put shortly: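 Apoptosis was scored as caspase-3/7 activity in HPAF-II pancreatic cancer cells treated 18 hours with an 11-point concentration series.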
Turning to `O[C@H]1C=C2[C@H]3CN(Cc4cc5c(cc43)OCO5)[C@H]2C[C@@H]1O`, the Potency entry is “inactive”.

For `CC[C@@H](c1cc(OC)c(OC)cc1OC)[C@H](C)[C@@H](/C(C)=C/c1cc(OC)c(OC)cc1OC)c1cc(OC)c(OC)cc1OC`, the Potency result was “inactive”.

As to `C/C=C/c1cc2c(c(=O)o1)C(=O)[C@@H](O)[C@H](C)O2`, the Potency result is “inactive”.

`CC[C@@H](C)[C@H]1NC(=O)C(CC(C)C)NC(=O)[C@@H](CC(C)C)NC(=O)[C@H](Cc2c[nH]c3ccccc23)NC(=O)CNC(=O)[C@@H](CC(N)=O)NC1=O` (stereo partly drawn) (cyclo(GW[dL][ξL][dI][dN])): the Potency result was “inactive”.

Turning to `CN1CCc2cc3c(c4c2C1(C)C(=O)c1cc(O)ccc1-4)OCO3` (configuration not stated), the Potency entry is “inactive”.

As for `COc1cc2c(cc1OC)[C@@H](c1ccc3c(c1)OCO3)C(C)[C@@H](C)C2=O` (some centres not stated), the Potency entry was “inactive”.

As to `CC(C)[C@@H]1CC(=O)c2coc3c2[C@H]1C[C@@H](C)C3=O`, the Potency result is “inactive”.

For the compound `COc1cc2oc3ccccc3c(=O)c2cc1OC`, the Potency result is “inactive”.

With `COC(=O)[C@@]1(C)CCC[C@]2(C)c3cc(OC)ccc3CC[C@@H]12`, the Potency result was “inactive”.

For the compound `COc1cc2ccc(=O)oc2c(O)c1O[C@@H]1O[C@H](CO)[C@@H](O)[C@H](O)[C@H]1O`, the Potency entry is “inactive”.

As for `O=C1CCC(=O)N(O)CCCCCNC(=O)CCC(=O)N(O)CCCCCNC(=O)CCC(=O)N(O)CCCCCN1`, the Potency result is “inactive”.

Consider `C=C1C[C@H]2O[C@@H]3[C@@H]4[C@H](CC[C@@](C)(O)[C@@H]42)[C@H](C)COC3(C)[C@@H](OC(=O)CCCCCCC)C[C@H]1O` (some centres not stated), for which the Potency entry is “inactive”.

For `CC1=C(C)C(=O)OC(C(C)C2(O)CCC3C4C5OC5C5(O)CC=CC(=O)C5(C)C4CCC32C)C1` (configuration not stated), the Potency entry is “inactive”.

Take `C[C@H](CCC(O)C(C)(O)CO)[C@@]1(O)CC[C@@]2(C)C3=C(CC[C@@]21C)[C@@]1(C)CCC(OC(=O)CCC(=O)O)C(C)(C)[C@@H]1CC3` (some centres not stated): the Potency entry was “inactive”.

Turning to `COc1cc(C2C3=C(Cc4cc5c(cc42)OCO5)C(=O)OC3)cc(OC)c1OC` (configuration not stated), the Potency result is “inactive”.

Consider `CO[C@@H]1[C@H](O)[C@@H](C)O[C@@H](OC[C@@H]2C(C)OC(=O)/C=C/[C@H](C)C(O[C@@H]3O[C@H](C)CC4(OC(=O)O[C@@H]4C)C3O)[C@@H](C)CC(C)C(=O)/C=C/[C@H]3OC23)[C@@H]1OC` (some centres not stated), for which the Potency entry is “inactive”.

For `C=C[C@@](C)(O)CC[C@@H]1[C@@]2(C)CCCC(C)(C)[C@@H]2CC[C@@]1(C)O`, the Potency result is “inactive”.

As to `COc1ccc([C@@H]2c3cc4c(cc3C(=O)[C@H](C)C2C)OCO4)cc1OC` (some centres not stated), the Potency entry is “inactive”.

Turning to `C/C(=C\[C@H](C)C(=O)C[C@H](O)CC1CC(=O)NC(=O)C1)[C@@H]1OC(=O)CCCC/C=C/[C@@H](O)C[C@@H]1C`, the Potency result is “inactive”.

`CC1=C[C@H]2[C@H]3C(=O)C(c4ccc(O)cc4)=C[C@@]3(c3ccc(O)cc3)[C@@H]1C(=O)[C@]2(C)O`: the Potency result is “inactive”.

`C=C1C(=O)O[C@H]2[C@H]1CCC(C)=C1CC[C@@](C)(O)[C@@H]12`: the Potency entry was “inactive”.

Turning to `C/C(=C\[C@H](C)C(=O)/C=C/CC1CC(=O)NC(=O)C1)[C@@H]1OC(=O)CCCC/C=C/[C@H](O)[C@@H](O)[C@@H]1C`, the Potency entry is “inactive”.

Take `C[C@H](c1cnc(N)[nH]1)c1ccc(O)c2[nH]cc(-c3cnc(-c4c[nH]c5ccccc45)c(=O)[nH]3)c12`: the Potency entry is “inactive”.

As for `COc1ccc([C@@H]2c3cc4c(cc3C[C@H](C)C2C)OCO4)cc1OC` (some centres not stated), the Potency result is “inactive”.

For `C[C@H]1CCC2(OC1)O[C@H]1C[C@H]3[C@@H]4CC(=O)[C@]5(O)C[C@H](O)CC[C@@]5(C)[C@H]4CC[C@@]3(C)[C@H]1[C@H]2C` (some centres not stated), the Potency entry was “inactive”.

In the case of `C/C1=C/[C@@H](C)[C@H](O)C/C=C/CC/C=C/C(=O)O[C@@H]1[C@H](C)C(=O)CCCC1CC(=O)NC(=O)C1`, the Potency result was “inactive”.

`C=C1C[C@H]2O[C@@H]3[C@@H]4[C@H](CC[C@@](C)(O)[C@@H]42)[C@H](C)COC3(C)[C@@H](OC(=O)CCCCCCC)CC1=O` (some centres not stated): the Potency entry was “inactive”.
